PubChem BioAssay (Tox21)
Inconclusive results are not listed. A call without a number means that no potency is given here. Unmarked numbers belong to inactive results. Active and inactive are the calls of the source. Calls follow the shape of the dose curve; as a rule, active = well fitted curve in the direction sought with a large enough effect in the repeat runs; inconclusive = weak or mixed curves; inactive = no such curve, though single readings can be large; an effect the other way counts as inactive or inconclusive.

What was measured:
[1] = qHTS RealTime-Glo MT Cell Viability Assay in HepG2 cells - 40 hour (AID 1224870); also: nearly all actives have a fitted effect of over 50% in size
Summary of the method: (§1)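 HepG2 cells mixed with RealTime-Glo MT reagents (NanoLuc plus cell-permeant prosubstrate) were seeded at 600 cells/well, incubated 5 h at 37 C/5% CO2, then pinned with compounds in DMSO; nonlytic luminescence tracked viability during 40 h treatment.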

[2] = A CellTox Green Cytotoxicity Assay to monitor cytotoxicity in HEK293 cells - 40 hour (AID 1224871); also: nearly all actives have a fitted effect of over 45% in size
Summary of the method: (§2)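 Seeding of HEK293 cells together with cytotoxicity dye preceded a 5 h incubation at 37 C/5% CO2. Test compounds in DMSO were then added and fluorescence monitored across 40 h.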

[3] = qHTS RealTime-Glo MT Cell Viability Assay in HEK293 cells - 16 hour (AID 1224872); also: nearly all actives have a fitted effect of over 50% in size; also: potency is read from the fitted curve at half-maximal effect
Summary of the method: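 Nonlytic real-time viability readout: viable cells convert prosubstrate to NanoLuc substrate, giving luminescence proportional to live cell number. HEK293, 600 cells/well, compound added after 5 h, continuous culture at 37 C.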

[4] = qHTS RealTime-Glo MT Cell Viability Assay in HepG2 cells - 8 hour (AID 1224873); also: nearly all actives have a fitted effect of over 55% in size
Summary of the method: as §1

[5] = qHTS RealTime-Glo MT Cell Viability Assay in HEK293 cells - 40 hour (AID 1224874); settings: RealTime-Glo luminescence; max response: hits give low values; also: nearly all actives have a fitted effect of over 50% in size; also: potency is read from the fitted curve at half-maximal effect
Summary of the method: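 Tox21 screen in HEK293 using RealTime-Glo MT chemistry, with cells and reagent co-dispensed. Luminescence proportional to viable cell number was captured at intervals during 40 h compound exposure at 37 C.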

[6] = A CellTox Green Cytotoxicity Assay to monitor cytotoxicity in HEK293 cells - 24 hour (AID 1224875); also: series mostly up to about 77 µM; nearly all actives have a fitted effect of over 45% in size
Summary of the method: as §2

[7] = A CellTox Green Cytotoxicity Assay to monitor cytotoxicity in HepG2 cells - 16 hour (AID 1224876); also: nearly all actives have a fitted effect of over 45% in size
Summary of the method: (§3)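 Nonlytic assay: viable cells exclude the dye, so fluorescence scales with cell death. HepG2 at 600 cells/well, compounds added after 5 h, signal read across 40 h.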

[8] = qHTS RealTime-Glo MT Cell Viability Assay in HepG2 cells - 32 hour (AID 1224877); also: nearly all actives have a fitted effect of over 55% in size
Summary of the method: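 Luminescence read-out: viable HepG2 cells reduce a prosubstrate to a NanoLuc substrate, giving a signal proportional to live cell number. Reads taken at 0, 8, 16, 24, 32 and 40 h of compound exposure at 37 C.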

[9] = A CellTox Green Cytotoxicity Assay to monitor cytotoxicity in HepG2 cells - 24 hour (AID 1224878); also: nearly all actives have a fitted effect of over 45% in size
Summary of the method: as §3

[10] = A CellTox Green Cytotoxicity Assay to monitor cytotoxicity in HepG2 cells - 40 hour (AID 1224879); also: nearly all actives have a fitted effect of over 40% in size
Summary of the method: as §3

| Compound | outcome [1] | Potency [2] | Potency [3] | outcome [4] | max response [5] [%] | outcome [6] | outcome [7] | outcome [8] | outcome [9] | Potency [10] | Potency [5] |
| --- | --- | --- | --- | --- | --- | --- | --- | --- | --- | --- | --- |
| CCOC(=O)c1ncn2c1CN(C)C(=O)c1cc(F)ccc1-2 | inactive | inactive | inactive | inactive | -10.6 | inactive | inactive | inactive | inactive | inactive | – |
| O=C(OCC(O)CO)c1ccccc1Nc1ccnc2c(C(F)(F)F)cccc12 (stereo not given) | inactive | inactive | 5.35 µM (active) | inactive | – | inactive | inactive | inactive | inactive | inactive | 3.79 µM (active) |
| CCOCCOC(=O)/C=C/c1ccc(OC)cc1 | inactive | inactive | inactive | inactive | 4.37 | inactive | inactive | inactive | inactive | inactive | – |
| COc1cc2c(cc1OC)C(=O)CC2 | inactive | inactive | inactive | inactive | -24.5 | inactive | inactive | inactive | inactive | inactive | – |
| COC(=O)[C@@H]1[C@H]2C[C@H]3c4[nH]c5ccccc5c4CCN3C[C@@H]2CC[C@@H]1O | inactive | inactive | inactive | inactive | -22.3 | inactive | inactive | inactive | inactive | inactive | – |
| OCCCCC(O)CO (stereo not given) | inactive | inactive | inactive | inactive | 5.78 | inactive | inactive | inactive | inactive | inactive | – |
| NCCS | inactive | inactive | inactive | inactive | 7.37 | inactive | inactive | inactive | inactive | inactive | – |
| CC(C)(C)c1nnc(NS(=O)(=O)c2ccc(N)cc2)s1 | inactive | inactive | inactive | inactive | 2.09 | inactive | inactive | inactive | inactive | inactive | – |
| CCCC/C=C\CCCCCCCCCC=O | inactive | inactive | inactive | inactive | -10.9 | inactive | inactive | inactive | – | inactive | – |
| CC(C)=O | inactive | inactive | inactive | inactive | 0.384 | inactive | inactive | inactive | inactive | inactive | – |
| CC(=O)c1ccc2c(c1)Cc1ccccc1-2 | inactive | inactive | inactive | inactive | -0.213 | inactive | inactive | inactive | – | inactive | – |
| CC(C)c1ccc2cc(C(C)C)ccc2c1 | inactive | inactive | inactive | inactive | 11.1 | inactive | inactive | inactive | inactive | inactive | – |
| CC(=O)CCCCn1c(=O)c2c(ncn2C)n(C)c1=O | inactive | inactive | inactive | inactive | -0.881 | inactive | inactive | inactive | – | inactive | – |
| NNc1nnc(NN)c2ccccc12 | inactive | inactive | inactive | inactive | 0.221 | inactive | inactive | inactive | inactive | inactive | – |
| CCOc1cc(NC(C)=O)ccc1C(=O)OC | inactive | inactive | inactive | inactive | -4.96 | inactive | inactive | inactive | – | inactive | – |
| C[C@@H](O)[C@H]1C(=O)N2C(C(=O)O)=C(SCCN=CN)C[C@H]12 | inactive | inactive | inactive | inactive | 2.62 | inactive | inactive | inactive | – | inactive | – |
| Cc1ccccc1OCC(O)CO (stereo not given) | inactive | inactive | inactive | inactive | 1.4 | inactive | inactive | inactive | – | inactive | – |
| C=C(C)C(=O)OCc1ccccc1 | inactive | inactive | inactive | inactive | -7.63 | inactive | inactive | inactive | – | inactive | – |
| OC[C@H](Cc1cccc(O)c1)[C@H](CO)Cc1cccc(O)c1 | inactive | inactive | inactive | inactive | -10.5 | inactive | inactive | – | inactive | inactive | – |
| CC(=O)Nc1ccc(S(=O)(=O)Cl)cc1 | inactive | inactive | inactive | inactive | -6.18 | inactive | inactive | inactive | inactive | inactive | – |
| O=C(O)c1cc(Cl)cc([N+](=O)[O-])c1Cl | inactive | inactive | inactive | inactive | 21 | inactive | inactive | inactive | – | inactive | – |
| CC(C)CC(C)CC(C)CC(C)COC(=O)c1ccccc1C(=O)OCC(C)CC(C)CC(C)CC(C)C (stereo not given) | inactive | inactive | inactive | inactive | 4.21 | inactive | inactive | – | inactive | inactive | – |
| CC(=O)NCCCCCC(=O)O | inactive | inactive | inactive | inactive | 5.61 | inactive | inactive | inactive | inactive | inactive | – |
